Hit rate of the full screen: of about 320,000 compounds, about 8,000 (2.5%) were called active. The entries come from a sample that favours actives as a whole. Values without a mark were called inactive. Cut-off read from the data, not from the text of the source: active = activation above about 47%; inactive = the rest.

Drawing on PubChem BioAssay AID2796 (The Scripps Research Institute Molecular Screening Center, 2010), this text covers activation for 97 molecules.

Aryl hydrocarbon receptor (Homo sapiens), sequence (P35869 whole entry, looked up): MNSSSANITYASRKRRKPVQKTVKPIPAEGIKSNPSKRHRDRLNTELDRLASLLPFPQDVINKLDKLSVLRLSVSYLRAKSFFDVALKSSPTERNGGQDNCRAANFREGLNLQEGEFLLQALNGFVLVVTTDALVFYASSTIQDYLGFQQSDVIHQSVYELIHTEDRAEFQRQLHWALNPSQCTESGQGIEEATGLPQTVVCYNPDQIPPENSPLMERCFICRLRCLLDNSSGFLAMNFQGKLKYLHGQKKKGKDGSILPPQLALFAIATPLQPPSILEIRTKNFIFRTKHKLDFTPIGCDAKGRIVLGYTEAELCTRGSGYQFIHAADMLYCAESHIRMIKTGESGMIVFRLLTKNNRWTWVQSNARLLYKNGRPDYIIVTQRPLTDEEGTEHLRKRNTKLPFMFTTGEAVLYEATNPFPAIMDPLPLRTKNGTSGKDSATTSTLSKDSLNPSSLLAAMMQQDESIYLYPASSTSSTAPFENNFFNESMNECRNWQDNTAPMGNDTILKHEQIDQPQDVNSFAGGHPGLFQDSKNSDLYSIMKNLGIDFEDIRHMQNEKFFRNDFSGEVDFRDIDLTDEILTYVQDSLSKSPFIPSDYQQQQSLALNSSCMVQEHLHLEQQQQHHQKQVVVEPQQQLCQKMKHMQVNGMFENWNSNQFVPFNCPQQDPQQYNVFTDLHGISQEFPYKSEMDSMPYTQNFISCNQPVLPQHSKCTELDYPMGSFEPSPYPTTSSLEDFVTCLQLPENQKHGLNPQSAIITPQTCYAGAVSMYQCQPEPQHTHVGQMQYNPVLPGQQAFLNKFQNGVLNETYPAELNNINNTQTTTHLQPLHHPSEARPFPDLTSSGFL

This assay addresses Aryl hydrocarbon receptor (Homo sapiens) (UniProt P35869). Briefly: AHR activators, primary screen, cell-based, luminescence, luciferase reporter, human (AID 2796).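 Note: 0% = vehicle wells and 100% = reference agonist.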 The following applies: AHR-responsive luciferase reporter cells, at 5 µM, hits give high values. (In general: In a reporter assay the amount or activity of a reporter protein is the signal.)
For `COCCCn1c(SCc2cccc(OC)c2)nc2cc(OC)c(OC)cc2c1=N`, the activation was 11.1%.

In the case of `COc1cc2ccccc2cc1C(=O)N1CCOCC1`, the activation was 0.61%.

For `COc1ccc(C2Nc3ccccc3C(=O)N2c2ccc(F)cc2)cc1Cn1nnc2ccccc21` (configuration not stated), the activation is 4.17%.

Consider `O=C(CN1C(=O)NC(Cc2c[nH]c3ccccc23)C1=O)Nc1ccccc1C(F)(F)F` (configuration not stated), for which the activation is -0.64%.

With `O=C(Nc1ccc(F)cc1)c1cc2c(s1)CCCC2`, the activation is 55.3% (active).

Regarding `Cc1ccc(CN(Cc2cccnc2)C(=S)Nc2cc(Cl)ccc2C)cc1`, the activation was 2.1%.

In the case of `Cc1nn(C)c(Cl)c1CN1CCC(Oc2ccc(C(=O)N3CCCC3)cc2)CC1`, the activation is -2.1%.

Take `Cc1ccc(S(=O)(=O)N(C)CC(=O)NCC(c2ccc(F)cc2)N2CCOCC2)cc1` (configuration not stated): the activation was -0.69%.

With `CCc1nc(Nc2ccc3nccnc3c2)c2oc3ccccc3c2n1`, the activation was 85.3% (active).

Regarding `O=C(O)c1ccccc1-c1ccccc1C(=O)Nc1ccccc1Br`, the activation is 0.17%.

For `NC(=O)N/N=C\c1cccs1`, the activation is -0.87%.

Consider `COc1ccc(OC)c(N=Cc2c(O)[nH]c3ccccc23)c1`, for which the activation was 54.3% (active).

In the case of `N#CCCCn1c(O)c(N=NC(=O)C(O)c2ccccc2)c2ccccc21` (configuration not stated), the activation is 6.74%.

For the molecule `CCCCC/C=C/C1=CC(=O)C[C@H](c2ccc(Cl)cc2)C1`, the activation is 0.78%.

As for `COC(=O)c1c(NC(=O)CN2C(=O)NC(CCc3ccccc3)C2=O)sc2c1CCCCC2` (configuration not stated), the activation was 6.43%.

In the case of `Cc1noc(C)c1CSCC(=O)Nc1nc2ccc(Oc3ccccc3)cc2s1`, the activation is 17.8%.

Turning to `COc1ccc(C(=O)COC(=O)c2ccc3ccccc3n2)cc1`, the activation is 2.48%.

As to `CC(C)c1ccccc1OCC(O)CN(CC(O)COc1cccc2ccccc12)C(C)C` (configuration not stated), the activation is 5.3%.

Consider `O=C(Nc1cccnc1)c1ccc(Cl)c([N+](=O)[O-])c1`, for which the activation is -0.85%.

For the molecule `CSCCC(Nc1ccc(S(=O)(=O)N2CCOCC2)cc1[N+](=O)[O-])C(=O)OCC(=O)N(C(C)C)C(C)C` (configuration not stated), the activation is -0.88%.

`COc1ccc2ccccc2c1CNCc1ccccn1`: the activation was 18.4%.

`CCOC(=O)c1nc(Nc2ccc(C(=O)OC)cc2)c2ccccc2n1`: the activation is 1.95%.

`O=C(Nc1ccccc1F)c1ccc2c(c1)OCO2`: the activation was 7.6%.

On to `O=C(Nc1cccn(Cc2ccccc2Cl)c1=O)NC1CCCCC1`, for which the activation is -0.61%.

Turning to `O=C(CN1CCN(c2ccc(Cl)cc2)CC1)NCc1cccs1`, the activation is -1.24%.

As for `Cc1ccc(/C=N/NC(=O)Cn2nc(C)c(Br)c2C)o1`, the activation was 2.15%.

For the molecule `CCOc1ccccc1CN1CCN(C2CCC2)CC1CCO` (configuration not stated), the activation is -2.26%.

Turning to `COc1cc(OC)cc(-c2nc3ccccc3c(=O)n2NC(=O)c2cccnc2Cl)c1`, the activation is 4.93%.

Regarding `Brc1ccccc1C1N=C(c2ccccc2)NO1` (configuration not stated), the activation is 50.1% (active).

For `O=C(O)c1cccc(NC(=S)N/N=C/c2c[nH]c3ccccc23)c1`, the activation was 22%.

For `CCc1ccc(OCC(=O)OC(C)C(=O)NC2CC2)cc1` (configuration not stated), the activation was -4.56%.

Take `Cc1ccc2nc(-c3ccc(NC(=O)c4cccnc4)cc3)oc2c1`: the activation is -9.23%.

On to `C=CCn1c(=NC(=O)c2cccs2)sc2cc(NC(C)=O)ccc21`, for which the activation was 118% (active).

For the molecule `Cc1cccc(-c2nc3ccccc3c(=O)n2NC(=O)Cc2ccc(Cl)cc2)c1`, the activation is -0.38%.

Consider `Cc1nc2c(c(C)nn2-c2ccccc2)c(C)c1C`, for which the activation was 45.6%.

Turning to `O=C(NNC(=O)c1cccnc1)Nc1ccccc1`, the activation was -0.59%.

Regarding `COC(=O)c1sccc1NC(=O)COc1ccc(Cl)cc1`, the activation is 3.07%.

For the molecule `CCC1CCc2c(sc(NC(C)=O)c2C#N)C1` (configuration not stated), the activation is 1.29%.

For the molecule `CN(Cc1cccc2ncccc12)C(=O)CC1C(=O)NCCN1Cc1ccc(F)cc1` (configuration not stated), the activation is -0.17%.

Regarding `O=C(CNC(=O)c1cc(=O)[nH]c2ccccc12)Nc1ccc(F)c(F)c1`, the activation was 70.8% (active).

As for `CCOC1CS(=O)(=O)CC1OCC` (configuration not stated), the activation was 1.87%.

Regarding `O=C(NC1CC1)C(Cc1ccccc1)NS(=O)(=O)c1ccccc1F` (configuration not stated), the activation is 3.6%.

Consider `CNc1nc(Nc2ccc(C)c(Cl)c2)nc(N)c1[N+](=O)[O-]`, for which the activation is 38.2%.

As for `O=C1CCCCC1Sc1ccc(Cl)cc1[N+](=O)[O-]` (configuration not stated), the activation is 14.3%.

For `CCSc1nsc(NC(=O)Nc2ccccc2OC)n1`, the activation is -2.87%.

Consider `CCCn1c(CCNc2nc(-c3ccc(OC)cc3)cs2)nc2ccccc21`, for which the activation is 15%.

As for `C=CCNC(=S)N1CCc2[nH]c3ccccc3c2C1`, the activation was 73.6% (active).

Consider `Brc1ccc(-c2csc(N/N=C/c3cccnc3)n2)cc1`, for which the activation is -4.57%.

For `CCOC(=O)c1nc(-c2ccc3c(c2)OCO3)[nH]c1C`, the activation was 102% (active).

For `COc1cccc(-n2cc(C(=O)O)c3ccccc3c2=O)c1`, the activation was -1.78%.

Turning to `CCc1nn(CC(=O)N2CCN(c3cc(C)ccc3C)CC2)c(=O)c2cc3occc3n12`, the activation is 4.48%.

Regarding `CN1C(=O)/C(=N/OC(=O)c2ccccc2Br)c2ccccc21`, the activation is -2.06%.

With `CCOC(=O)C1(S(=O)(=O)c2ccc(Cl)cc2)CCN(Cc2ccccc2)CC1`, the activation is 0.91%.

On to `O=C(Nc1cccc(NC(=O)c2cccc(F)c2)c1)c1ccccc1`, for which the activation was 26.6%.

In the case of `Cc1ccc(-c2nn(-c3ccccc3)cc2C(=O)NCCCN2CCCC2=O)cc1`, the activation was 1.15%.

Turning to `O=C(Nc1ccc2ccccc2c1)Nc1ccc2snnc2c1`, the activation is 7.08%.

Turning to `COc1cccc(OC)c1C(=O)Nc1c(C(=O)N2CCN(c3ccccn3)CC2)oc2ccccc12`, the activation is -3.46%.

For the molecule `CC1=CC=CC2=N/C(=N\S(=O)(=O)c3ccc(F)cc3F)c3ccccc3CN12`, the activation is 68.7% (active).

Consider `CCOC(=O)N1CCN(C(=O)c2ccccc2SCC(=O)NCC2CCCCC2)CC1`, for which the activation was 1.83%.

For the molecule `Cc1cccc2cc(C#N)c(N3CCCC3)nc12`, the activation is 51.3% (active).

`O=C(COc1ccccc1F)NNC(=O)c1cc(Br)ccc1Cl`: the activation is 4.62%.

Regarding `Cc1noc(C)c1S(=O)(=O)N(C)C[C@H]1Oc2ccc(NC(=O)C3CCCCC3)cc2C(=O)N([C@H](C)CO)C[C@@H]1C`, the activation was -1.72%.

As to `CCN1CCN(C(=O)CN(C)S(=O)(=O)c2ccc3ccccc3c2)CC1`, the activation is -1.56%.

Regarding `CCn1nc(C)c(/C=N/NC(=O)Cc2ccc(Cl)cc2)c1C`, the activation is 56.2% (active).

Turning to `C/C=C(\C)C(=O)N1CC2(CC(c3cccc(NC(=O)CCCCC)c3)=NO2)C[C@@H]1C(N)=O` (some centres not stated), the activation was 2.15%.

Take `CCN(CC)C(=O)c1sc2nc(-c3ccccc3)ccc2c1N`: the activation was 76.4% (active).

In the case of `Brc1ccc(-c2nnc(-c3ccccc3)o2)o1`, the activation was 70.7% (active).

For `CC1CCc2c(nc3ncnn3c2Nc2ccc(OC(F)(F)F)cc2)C1` (configuration not stated), the activation is 12.3%.

In the case of `O=S(=O)(NCC1CCCO1)c1cnc(Cl)c(Cl)c1` (configuration not stated), the activation was -2.6%.

Regarding `Cc1ccc(NC(=O)CSc2nn3c(=O)c(C)nnc3s2)cc1Cl`, the activation is 72.8% (active).

Consider `COc1cc(C)nc(N2CCCC(C(=O)NCC(C)C)C2)n1` (configuration not stated), for which the activation was 5.81%.

On to `CC(C)CNC(=S)Nc1ccc(F)cc1`, for which the activation was -0.24%.

`O=C(Nc1nnc(Cc2ccc(Cl)cc2)s1)c1cccnc1`: the activation is 3.47%.

Take `Oc1ccc(C2Nc3cccc4cccc(c34)N2)cc1`: the activation was 9.92%.

With `CC(C)C(=O)Nc1ccc2oc(=O)ccc2c1`, the activation is 1.62%.

`CCC(C(=O)N1CCN(S(=O)(=O)c2sc(C(=O)O)c(C)c2C(=O)O)CC1)c1ccccc1` (configuration not stated): the activation is -0.9%.

As to `COc1ccc2c(c1)c(C(=O)N/N=C/c1cccs1)c(C)n2C`, the activation is 72.6% (active).

For `CN(CCc1ccccc1)C(=O)c1cccc(NC(=O)Cc2ccc([N+](=O)[O-])cc2)c1`, the activation is -0.06%.

`COc1ccc(NC(=O)C(CC(C)C)NS(=O)(=O)c2ccc3c(c2)CCN3C(C)=O)cc1OC` (configuration not stated): the activation is 1.37%.

In the case of `CC(C)N1CCc2c(sc(NC(=O)Cc3ccccc3)c2C#N)C1`, the activation was 43.6%.

For the molecule `O=c1oc2c(Cl)cc(Cl)cc2cc1-c1nnc(Nc2ccccc2F)s1`, the activation was 10.5%.

`COc1ccc(CNc2nc(NCc3ccc(OC)cc3)c3ncn(C4CCCC4)c3n2)cc1`: the activation was 5.12%.

Consider `COc1cccc(OC)c1C(=O)Nc1nnc(C(C)C)s1`, for which the activation is 15.7%.

For the molecule `Cc1c(NC(=O)c2coc(=O)c(Br)c2)c(=O)n(-c2ccccc2)n1C`, the activation was 0.64%.

Consider `Cc1cc(=O)oc2c1c(C)nn2-c1ccc(Cl)cc1`, for which the activation is 58% (active).

In the case of `CC(=O)NS(=O)(=O)c1ccc(NC(=O)/C=C/c2ccccc2Cl)cc1`, the activation is 7.35%.

As to `COc1ccc(CCNC(=O)c2ccccc2OCc2ccccc2)cc1`, the activation is -0.83%.

Turning to `Cc1cc2oc(C(=O)Nc3c(C)n(C)n(-c4ccccc4)c3=O)c(C)c2cc1Cl`, the activation is 81% (active).

Turning to `Cc1nc(COc2cc3oc(=O)cc(C)c3cc2Cl)cs1`, the activation is 48.1% (active).

Regarding `CCCNC(=O)CSc1nc(Cc2ccccc2)nc2ccccc12`, the activation is -0.23%.

As to `Cc1cccc(NC(=O)c2ccc3ccccc3n2)n1`, the activation is 82.1% (active).

On to `C=CCNc1nc(C)nc(OC)n1`, for which the activation was -0.26%.

Turning to `Cc1ccc2c(N)c(C(=O)c3ccccc3)sc2n1`, the activation was 46.1%.

For the molecule `Cc1cc2nc3n(c2cc1C)CC1CC(C(=O)NCCC(C)C)N(C)C31` (configuration not stated), the activation is 2.06%.

With `COc1ccccc1CN1CC(C(=O)NCCc2cn[nH]c2)CCC1=O` (configuration not stated), the activation was 2.31%.

Take `CNC(=S)N1N=C(c2ccccc2)CC1c1ccc(Br)cc1` (configuration not stated): the activation is 1.39%.

`CC1CN(CC(=O)NC(C)c2ccccc2)CC(C)O1` (configuration not stated): the activation is -1.1%.
